Assay results from the supplement of paper PMC8728848.
Shown is part of a subset that was picked to be rich in the strongest signals.

Key:
Assay in all cases: glycan array binding signal (z-score within array); higher = stronger binding
Details in all cases: glycan notation: IUPAC condensed, linker removed
[1] = target: Fuc(a1-2)Gal(b1-3)GalNAc(b1-3)Gal(a1-4)Gal(b1-4)Glc
In short: (§1)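 Negative Z-scores can be read as non-binding. The Z-score is calculated within each array and then averaged across arrays of one protein sequence at different concentrations or buffers and across linkers. Arrays, 3228 in all, were curated from the Consortium for Functional Glycomics database and kept only where the protein sequence was available.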

[2] = target: Fuc(a1-2)Gal(b1-3)GlcNAc(b1-3)[Neu5Ac(a2-6)Gal(b1-4)GlcNAc(b1-6)]Gal(b1-4)Glc
In short: as §1

[3] = target: Fuc(a1-2)Gal(b1-3)[Fuc(a1-4)]GlcNAc(b1-2)Man(a1-3)[Fuc(a1-2)Gal(b1-3)[Fuc(a1-4)]GlcNAc(b1-2)Man(a1-6)]Man(b1-4)GlcNAc(b1-4)[Fuc(a1-6)]GlcNAc(b1-4)[Fuc(a1-6)]GlcNAc
In short: as §1

[4] = target: Fuc(a1-2)Gal(b1-4)[Fuc(a1-3)]GlcNAc(b1-3)GalNAc
In short: as §1

[5] = target: Fuc(a1-2)Gal6S(b1-3)GlcNAc6S
In short: as §1

[6] = target: Fuc(a1-2)[Gal(a1-3)]Gal(b1-4)[Fuc(a1-3)]Glc
In short: as §1

[7] = target: Fuc(a1-2)[Gal(a1-4)]Gal(b1-4)GlcNAc
In short: as §1

[8] = target: Fuc(a1-2)[GalNAc(a1-3)]Gal(b1-3)GalNAc(b1-3)Gal(a1-4)Gal(b1-4)Glc
In short: as §1

[9] = target: Fuc(a1-2)[GalNAc(a1-3)]Gal(b1-4)GlcNAc(b1-3)Gal(b1-4)GlcNAc(b1-3)Gal(b1-4)GlcNAc
In short: as §1

[10] = target: Fuc(a1-2)[GalNAc(a1-3)]Gal(b1-4)GlcNAc(b1-3)GalNAc
In short: as §1

[11] = target: Fuc(a1-2)[GalNAc(a1-3)]Gal(b1-4)[Fuc(a1-3)]GlcNAc(b1-3)GalNAc
In short: as §1

[12] = target: Fuc(a1-3)[Gal(b1-4)]GlcNAc(b1-2)Man
In short: as §1

[13] = target: Fuc(a1-3)[Gal3S(b1-4)]GlcNAc
In short: as §1

[14] = target: Fuc(a1-3)[GalNAc(b1-4)]GlcNAc
In short: as §1

Fuc(a1-4)GlcNAc = target: Fuc(a1-4)GlcNAc
In short: as §1

Gal(b1-3)GalNAc(b1-3)Gal = target: Gal(b1-3)GalNAc(b1-3)Gal
In short: as §1

[15] = target: Gal(b1-3)GlcNAc(b1-3)Gal(b1-4)[Fuc(a1-3)]GlcNAc
In short: as §1

[16] = target: Gal(b1-3)[Neu5Ac(b2-6)]GalNAc
In short: as §1

Gal(b1-4)Glc6S = target: Gal(b1-4)Glc6S
In short: as §1

[17] = target: Gal(b1-4)GlcNAc(b1-3)Gal(b1-3)GlcNAc
In short: as §1

[18] = target: Gal(b1-4)GlcNAc(b1-3)Gal(b1-4)GlcNAc(b1-2)[Gal(b1-4)GlcNAc(b1-3)Gal(b1-4)GlcNAc(b1-6)]Man(a1-6)[Gal(b1-4)GlcNAc(b1-3)Gal(b1-4)GlcNAc(b1-2)Man(a1-3)]Man(b1-4)GlcNAc(b1-4)GlcNAc
In short: as §1

[19] = target: Gal(b1-4)GlcNAc(b1-3)Gal(b1-4)[Fuc(a1-3)]GlcNAc(b1-3)Gal(b1-4)[Fuc(a1-3)]GlcNAc
In short: as §1

[20] = target: Gal(b1-4)GlcNAc(b1-3)[Gal(b1-4)GlcNAc(b1-6)]Gal(b1-4)GlcNAc
In short: as §1

[21] = target: Gal(b1-4)GlcNAc(b1-3)[GlcNAc(b1-6)]Gal(b1-4)GlcNAc
In short: as §1

Gal(b1-6)Gal = target: Gal(b1-6)Gal
In short: as §1

Gal3S(b1-4)Glc = target: Gal3S(b1-4)Glc
In short: as §1

Gal3S6S(b1-4)GlcNAc6S = target: Gal3S6S(b1-4)GlcNAc6S
In short: as §1

GalNAc(b1-3)Gal = target: GalNAc(b1-3)Gal
In short: as §1

[22] = target: GalNAc(b1-3)Gal(a1-4)Gal(b1-4)GlcNAc
In short: as §1

GalNAc(b1-6)GalNAc = target: GalNAc(b1-6)GalNAc
In short: as §1

[23] = target: GlcNAc(b1-3)Gal(b1-4)GlcNAc(b1-3)Gal(b1-4)GlcNAc(b1-2)[GlcNAc(b1-3)Gal(b1-4)GlcNAc(b1-3)Gal(b1-4)GlcNAc(b1-6)]Man(a1-6)[GlcNAc(b1-3)Gal(b1-4)GlcNAc(b1-3)Gal(b1-4)GlcNAc(b1-2)Man(a1-3)]Man(b1-4)GlcNAc(b1-4)[Fuc(a1-6)]GlcNAc
In short: as §1

[24] = target: GlcNAc(b1-3)Gal(b1-4)GlcNAc(b1-3)Gal(b1-4)GlcNAc(b1-3)Gal(b1-4)GlcNAc(b1-2)Man(a1-3)[GlcNAc(b1-3)Gal(b1-4)GlcNAc(b1-3)Gal(b1-4)GlcNAc(b1-3)Gal(b1-4)GlcNAc(b1-2)Man(a1-6)]Man(b1-4)GlcNAc(b1-4)GlcNAc
In short: as §1

[25] = target: GlcNAc(b1-3)Gal(b1-4)GlcNAc(b1-3)Gal(b1-4)GlcNAc(b1-3)Gal(b1-4)GlcNAc(b1-3)Gal(b1-4)GlcNAc(b1-2)Man(a1-3)[GlcNAc(b1-3)Gal(b1-4)GlcNAc(b1-3)Gal(b1-4)GlcNAc(b1-3)Gal(b1-4)GlcNAc(b1-3)Gal(b1-4)GlcNAc(b1-2)Man(a1-6)]Man(b1-4)GlcNAc(b1-4)[Fuc(a1-6)]GlcNAc
In short: as §1

[26] = target: GlcNAc(b1-3)[GlcNAc(b1-6)]Gal(b1-4)GlcNAc
In short: as §1

Kdn(a2-3)Gal(b1-3)GalNAc = target: Kdn(a2-3)Gal(b1-3)GalNAc
In short: as §1

Man(a1-3)[Man(a1-6)]Man = target: Man(a1-3)[Man(a1-6)]Man
In short: as §1

[27] = target: Man(a1-3)[Man(a1-6)]Man(a1-6)[Man(a1-3)]Man
In short: as §1

Man(a1-6)Man = target: Man(a1-6)Man
In short: as §1

[28] = target: Neu5Ac(a2-3)Gal(b1-3)]Neu5Ac(a2-3)Gal(b1-4)]GlcNAc
In short: as §1

Neu5Ac(a2-3)Gal(b1-4)Glc = target: Neu5Ac(a2-3)Gal(b1-4)Glc
In short: as §1

[29] = target: Neu5Ac(a2-3)Gal(b1-4)GlcNAc(b1-3)Gal
In short: as §1

[30] = target: Neu5Ac(a2-3)Gal(b1-4)GlcNAc(b1-3)Gal(b1-4)[Fuc(a1-3)]GlcNAc
In short: as §1

[31] = target: Neu5Ac(a2-3)Gal(b1-4)GlcNAc(b1-3)GalNAc
In short: as §1

[32] = target: Neu5Ac(a2-3)Gal(b1-4)[Fuc(a1-3)]GlcNAc(b1-3)Gal(b1-4)GlcNAc
In short: as §1

[33] = target: Neu5Ac(a2-3)Gal(b1-4)[Fuc(a1-3)]GlcNAc(b1-3)GalNAc
In short: as §1

[34] = target: Neu5Ac(a2-3)[GalNAc(b1-4)]Gal(b1-4)GlcNAc(b1-3)GalNAc
In short: as §1

[35] = target: Neu5Ac(a2-6)Gal(b1-4)GlcNAc
In short: as §1

[36] = target: Neu5Ac(a2-6)Gal(b1-4)GlcNAc(b1-2)Man(a1-3)[GlcNAc(b1-2)Man(a1-6)]Man(b1-4)GlcNAc(b1-4)GlcNAc
In short: as §1

[37] = target: Neu5Ac(a2-6)Gal(b1-4)GlcNAc(b1-3)Gal(b1-4)GlcNAc(b1-3)[Neu5Ac(a2-6)Gal(b1-4)GlcNAc(b1-3)Gal(b1-4)GlcNAc(b1-6)]GalNAc
In short: as §1

[38] = target: Neu5Ac(a2-6)Gal(b1-4)GlcNAc(b1-3)Gal(b1-4)GlcNAc(b1-6)[Gal(b1-3)]GalNAc
In short: as §1

[39] = target: Neu5Ac(a2-8)Neu5Ac(a2-3)Gal(b1-4)GlcNAc
In short: as §1

[40] = target: Neu5Ac(a2-8)Neu5Ac(a2-8)Neu5Ac(a2-3)Gal(b1-4)Glc
In short: as §1

[41] = target: Neu5Gc(a2-3)Gal(b1-4)GlcNAc
In short: as §1

[42] = target: Neu5Gc(a2-8)Neu5Ac(a2-3)Gal(b1-4)GlcNAc
In short: as §1

B1: GS13814A-bth-462-26-462 (Bacteroides thetaiotaomicron) (protein)
chain: DDRDNLMVNDQIGLLHSTYTETEIFRGMDTPYQLFVIKSGKGKQETEVSISVDETVLQSYNTDNGTSIQLLPSDCYTILQPALRLNDSDYRKAFDIKWNADRLSDLLSTGKEYGLPIQMSVVQNFISADDERLKTIIVPTIKEPYLQMDVPGMSPVTDFMPTFGDLNERELFVKIRTNYSNDEDISFQIEVDPQLVIDYNTAHGTAYKMLPESSFTVDNKGVILTGMKETFIKIKYHKKGLIPEEGTYLFGDYVLPLRITSVSKYGISPDAASKLYTVKFQPDPIDKKGWSVIDFNNCCTQDGGWYLNMGWGVESLIDNNPGTQWLCRWDVKEPLPYYFVFDMGKEYTLFRFGFANPVAPAAHVWAGTSKAGYVEASIDNENWVKLKDWTSPKIGEPNVNMDVPATQARYIRFVITDTYPTYDGLRVSLGEVYAWGM
[1]
  glycan array binding signal (z-score): -0.308
[2]
  glycan array binding signal (z-score): -0.718
[3]
  glycan array binding signal (z-score): 0.703
[4]
  glycan array binding signal (z-score): 2.19
[5]
  glycan array binding signal (z-score): 3.15
[6]
  glycan array binding signal (z-score): 0.027
[7]
  glycan array binding signal (z-score): 1.11
[8]
  glycan array binding signal (z-score): 1.01
[9]
  glycan array binding signal (z-score): -0.363
[10]
  glycan array binding signal (z-score): -0.276
[11]
  glycan array binding signal (z-score): 2.42
[12]
  glycan array binding signal (z-score): 0.981
[13]
  glycan array binding signal (z-score): 1.23
[14]
  glycan array binding signal (z-score): 2.12
Fuc(a1-4)GlcNAc
  glycan array binding signal (z-score): 14.3
Gal(b1-3)GalNAc(b1-3)Gal
  glycan array binding signal (z-score): 0.61
[15]
  glycan array binding signal (z-score): 0.725
[16]
  glycan array binding signal (z-score): -0.165
Gal(b1-4)Glc6S
  glycan array binding signal (z-score): -0.019
[17]
  glycan array binding signal (z-score): -0.895
[18]
  glycan array binding signal (z-score): -0.241
[19]
  glycan array binding signal (z-score): 0.104
[20]
  glycan array binding signal (z-score): -0.298
[21]
  glycan array binding signal (z-score): -0.604
Gal(b1-6)Gal
  glycan array binding signal (z-score): 0.332
Gal3S(b1-4)Glc
  glycan array binding signal (z-score): -0.952
Gal3S6S(b1-4)GlcNAc6S
  glycan array binding signal (z-score): 2.45
GalNAc(b1-3)Gal
  glycan array binding signal (z-score): -0.506
[22]
  glycan array binding signal (z-score): 2.74
GalNAc(b1-6)GalNAc
  glycan array binding signal (z-score): -0.44
[23]
  glycan array binding signal (z-score): 0.296
[24]
  glycan array binding signal (z-score): -0.256
[25]
  glycan array binding signal (z-score): 1.41
[26]
  glycan array binding signal (z-score): -0.285
Kdn(a2-3)Gal(b1-3)GalNAc
  glycan array binding signal (z-score): 0.216
Man(a1-3)[Man(a1-6)]Man
  glycan array binding signal (z-score): 0.087
[27]
  glycan array binding signal (z-score): -1
Man(a1-6)Man
  glycan array binding signal (z-score): 0.563
[28]
  glycan array binding signal (z-score): 2.12
Neu5Ac(a2-3)Gal(b1-4)Glc
  glycan array binding signal (z-score): 2.85
[29]
  glycan array binding signal (z-score): -0.359
[30]
  glycan array binding signal (z-score): -1.35
[31]
  glycan array binding signal (z-score): -0.818
[32]
  glycan array binding signal (z-score): 2.69
[33]
  glycan array binding signal (z-score): 2.14
[34]
  glycan array binding signal (z-score): -1.22
[35]
  glycan array binding signal (z-score): -0.069
[36]
  glycan array binding signal (z-score): 0.48
[37]
  glycan array binding signal (z-score): -1.35
[38]
  glycan array binding signal (z-score): -0.806
[39]
  glycan array binding signal (z-score): -1.27
[40]
  glycan array binding signal (z-score): -1.35
[41]
  glycan array binding signal (z-score): 1.47
[42]
  glycan array binding signal (z-score): -0.879
